# From PubChem BioAssay
# This is a sample that favours compounds with a hit; in the whole collection about 1.4% have one here.
# Bcl-xL primary: inhibitors of human Bcl-xL, primary screen, biochemical, fluorescence polarization, HTS | GST-Bcl-xL / FITC-Bim BH3 peptide fluorescence polarization | inhibition, % at 10.9 µM | hit rate 0.7% among 320,000 | AID 2129, 2009;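 active = inhibition above the mean of all tested compounds plus 3 SD, cutoff set per campaign, cut at about 30% in these data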;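 also: 0% = DMSO wells and 100% = unlabeled Bim-BH3 peptide competitor; inhibitors lower millipolarization by displacing the labeled peptide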
# Target sequence (Q07817 whole entry, looked up): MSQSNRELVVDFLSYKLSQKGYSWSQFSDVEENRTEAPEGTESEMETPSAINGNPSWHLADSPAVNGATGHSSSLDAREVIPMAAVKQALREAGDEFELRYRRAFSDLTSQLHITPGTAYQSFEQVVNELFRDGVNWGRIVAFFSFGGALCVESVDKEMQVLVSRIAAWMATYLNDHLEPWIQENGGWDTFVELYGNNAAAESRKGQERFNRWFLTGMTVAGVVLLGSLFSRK
# MCL1 BIM primary: inhibitors of MCL1 binding to BIM-BH3, primary screen, biochemical, fluorescence polarization; Induced myeloid leukemia cell differentiation protein Mcl-1 (Homo sapiens), Q07820; GST-MCL1 / FITC-Bim-BH3 fluorescence polarization; inhibition, % at 10.9 µM; hit rate 0.68% among 320,000;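 active = inhibition above the mean inhibition of all tested compounds plus 3 SD, set per campaign, cut at about 40% in these data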;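 also: 0% = DMSO wells and 100% = unlabeled Bim-BH3 peptide control; higher means more loss of mP so more displacement of Bim peptide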
# MEX-5 binding: MEX-5 zinc finger RNA-binding disruptors – biochemical, C. elegans, fluorescence polarization, MLPCN library, primary screen; activity score (negative = inhibition of binding), % at 10 µM; hit rate 0.38% among 300,000; MEX-5/FITC-TCR2 RNA binding; active compounds read low; Zinc finger protein mex-5 (Caenorhabditis elegans), Q9XUB2;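 active = inhibition past about -25% in most replicates, and total fluorescence under double the plate's negative control median, limit read from the data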;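 also: 0% = DMSO and -100% = 5 µM competing unlabeled TCR2 RNA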
# eLon inh: inhibitors of E. coli Lon protease, primary screen, biochemical, fluorescence polarization; P0A9M0; hit rate 0.42% among 360,000; inhibition, % at 7.94 µM; AID 602123, 2011; purified E. coli Lon protease; in the data active = inhibition above about 13%, passing the limit was not always enough;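 also: 0% = enzyme with probe and DMSO and 100% = no enzyme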
# EBV gp42 block: Epstein-Barr virus gp42 inhibitors, primary screen, biochemical, uHTS, fluorescence polarization | Glycoprotein 42 (Epstein-Barr virus (strain AG876)), Q1HVG2 | Fluorescence polarization binding assay, mP read-out | inhibition, % (tested at 21.74 µM) | hit rate 0.42% among 220,000; in the data active = inhibition above about 50%
# GLD-1 RNA inh: GLD-1/TGE RNA complex disruptors, primary screen, biochemical, fluorescence polarization; Female germline-specific tumor suppressor gld-1 (Caenorhabditis elegans), Q17339; purified GLD-1 + fluorescein TGE RNA; inhibition, % at 5.96 µM; hit rate 0.44% among 320,000; AID 2280, 2010;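 active = percent inhibition above a per-plate cutoff, the plate mean of test compounds plus 3 SD, cut at about 30% in these data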;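 also: 0% = DMSO wells with GLD-1 and probe and 100% = wells lacking GLD-1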
# Target sequence (Q17339 whole entry, looked up): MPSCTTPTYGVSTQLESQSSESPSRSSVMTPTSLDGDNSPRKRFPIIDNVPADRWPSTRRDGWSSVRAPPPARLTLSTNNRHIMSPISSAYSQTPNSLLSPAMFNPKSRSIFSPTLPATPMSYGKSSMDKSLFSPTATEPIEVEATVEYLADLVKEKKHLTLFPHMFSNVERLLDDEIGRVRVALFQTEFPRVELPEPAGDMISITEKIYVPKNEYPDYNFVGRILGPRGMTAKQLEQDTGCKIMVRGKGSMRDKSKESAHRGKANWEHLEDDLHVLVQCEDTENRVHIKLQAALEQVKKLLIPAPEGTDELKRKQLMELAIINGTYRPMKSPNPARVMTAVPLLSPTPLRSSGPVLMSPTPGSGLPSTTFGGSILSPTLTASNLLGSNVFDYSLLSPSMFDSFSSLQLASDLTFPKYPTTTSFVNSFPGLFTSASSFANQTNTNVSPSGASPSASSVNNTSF
# The depositor's hits bear a star; ? = inconclusive; . = no result given.
SMILES,Bcl-xL primary,MCL1 BIM primary,MEX-5 binding,eLon inh,EBV gp42 block,GLD-1 RNA inh
C=CCN1C(=O)/C(=C2/Sc3ccccc3N2CC)SC1=S,10.9,3.9,-29.5*,0.2,.,-3.3
O=C(O)COc1ccc(/C=N/NC(=O)c2ccc(-c3csc(Nc4ccc(Cl)cc4)n3)cc2)cc1,.,.,0.3,2.3,92.5*,.
COc1ccc(CCNC(=O)c2cc(-c3ccncc3)nc3ccc(S(=O)(=O)N4CCOCC4)cc23)cc1OC,2.5,1.0,1.6,-1.7,.,5.2
O=S(=O)(c1cccc(-c2csc(-c3cccnc3)n2)c1)N1CCOCC1,2.4,-1.2,-27.3*,-3.3,8.3,3.4
Oc1ccccc1/C=N/n1c(-c2ccccc2)n[nH]c1=S,-35.1,-14.0,0.1,5.8,.,2.8
CC(C)NC(=O)Nc1ccc2c(c1)C(=O)N([C@H](C)CO)C[C@H](C)[C@@H](CN(C)Cc1ccc(C(F)(F)F)cc1)OCCCC[C@H](C)O2,.,.,.,-6.0,.,.
N#Cc1ccccc1N1CCN(C(=O)c2ccc(NC(=O)c3ccc(Br)o3)cc2)CC1,15.1,26.4,.,-2.9,.,0.4
O=[N+]([O-])c1cc(-c2ccc(C(=S)N3CCOCC3)o2)ccc1Cl,36.6*,43.2*,-1.5,-1.0,0.6,18.8
OCC[C@@H]1C[C@H](O)[C@@H](O)[C@]2(Cc3ccccc3O2)O1,-5.9,-1.1,0.3,14.0,.,-2.6
Oc1cc2c(cc1O)C1c3ccc(O)c(O)c3OCC1(O)C2 (stereo not given),34.2*,77.5*,.,10.5,-14.0,34.9*
Cc1cccn2c(=O)c3cc(C(=O)NC4CCCC4)c(=N)n(CCc4ccccc4)c3nc12,4.5,6.3,-38.7*,7.8,.,-7.4
CCn1c2ccccc2c2cc(NC(=O)c3coc(=O)c(Br)c3)ccc21,-16.6,-30.5,?,-25.3,97.4*,-13.4
Cc1cccc(NC(=O)CSc2nnnn2C)n1,4.1,6.7,0.4,-9.4,75.0*,-0.8
CS(=O)(=O)Oc1ccc2c(c1)O/C(=C\C=C\c1ccccc1)C2=O,8.7,9.1,-41.8*,-9.7,-7.1,28.0
Cc1cccn2c(=O)c3cc(C(=O)NCc4ccco4)c(=N)n(C4CCCC4)c3nc12,33.6*,34.3,-8.6,-6.5,.,18.0
CCOCCCNC(=O)CCC(=O)NNc1nc2ccccc2c2nc(C)nn12,-4.5,5.3,-39.0*,-1.0,-25.7,2.6
Cc1cc2oc(=O)cc(-c3cc4ccccc4o3)c2cc1O,7.6,10.2,0.8,4.5,.,5.7
O=C(O)C(=O)/C(=C\c1ccsc1)c1ccc2ccccc2n1,-2.4,-10.5,-47.9*,-9.8,.,2.7
COc1ccc(C2CC(c3cccs3)=NN2c2ccc(C=O)cc2)cc1 (stereo not given),-13.0,-62.1,-47.2*,.,49.4,-40.6
O=C(O)CSc1cc(NS(=O)(=O)c2cccc([N+](=O)[O-])c2)c2ccccc2c1O,.,.,-66.1*,11.6,-2.3,.
CCCCCN1C=CC=C/C1=C\C=C(C#N)C#N,-21.8,-28.6,-37.0*,-48.4,-21.2,-43.6
CC(C)c1ccc(NC(=O)c2sccc2-n2cccc2)cc1,-0.2,-5.0,-0.8,1.3,4.8,2.1
CSc1nnc(N2C(=O)C(O)=C(C(=O)c3ccco3)C2c2cccc(Cl)c2)s1 (stereo not given),38.9*,32.6,-26.0*,-13.4,.,37.3*
CN(C(=O)COC(=O)c1cc(S(=O)(=O)N2CCCCC2)ccc1Cl)c1ccccc1,4.0,6.3,.,-9.6,.,-4.2
CS(=O)(=O)n1nc(-c2ccc(Cl)cc2)nc1SCc1ccccc1,-1.9,-3.0,0.7,6.3,87.1*,5.6
SMILES,Bcl-xL primary,MCL1 BIM primary,MEX-5 binding,eLon inh,EBV gp42 block,GLD-1 RNA inh
O=S(=O)(NC(=NC1CCCCC1)c1ccccc1F)c1ccccc1,1.4,-0.8,-1.1,-18.9,.,-0.4
O=C(O)c1ccc(Nc2ccc([N+](=O)[O-])c3nonc23)cc1,.,.,5.2,5.9,.,.
Nc1ccc(O)c(C(=O)O)c1,35.2*,75.9*,-15.3,.,.,17.9
O=C1OC(/C(=C\Nc2cc(Cl)ccc2O)[N+](=O)[O-])c2ccccc21 (stereo not given),0.5,-4.2,-26.1*,-1.7,-1.6,8.7
CSc1c(C#N)c(N)nc2sc(C(=O)c3ccc(Cl)c(Cl)c3)c(N)c12,8.1,0.2,?,.,75.6*,-4.4
Cc1ccc(N(C(=O)c2csnn2)C(C(=O)NC2CCCC2)c2cccnc2)c(C)c1 (stereo not given),1.7,1.1,0.2,5.3,.,4.2
COC/C=C/C1=CC2=CC(=O)C(C)(OC(=O)c3cnc4ccccc4n3)C(=O)C2=CN1c1ccc(OC)cc1 (stereo not given),11.6,13.5,-3.7,-7.3,.,6.7
CC1CCN(C(=O)CN2C(=O)NC3(CCC(C)CC3)C2=O)CC1 (stereo not given),0.8,0.8,.,4.6,.,3.8
CCN(CC)c1ccc(/C=c2\sc3nnc(-c4ccccc4Cl)n3c2=O)cc1,-116.5,-175.5,?,-210.2,193.3*,-74.3
NC(=O)c1ccsc1NC(=O)CS(=O)(=O)c1ccc(F)cc1,3.1,5.3,1.7,-14.0,.,-6.5
O=C(Cn1c(=O)oc2ccccc21)Nc1n[nH]c(=S)s1,7.9,-6.0,-4.5,-0.5,-23.1,-4.2
COC(=O)CCCC1=CC2=C(c3ccccc3)C(=O)C(C)(OC(=O)C3CCCC3)C(=O)C2=CN1C1CC1 (stereo not given),20.0,17.4,-11.3,12.2,-5.1,14.1
O=C(OCCN1C(=O)c2ccccc2C1=O)c1ccccc1,0.5,2.3,.,-17.1,-15.2,2.3
CCn1c2ccccc2c2cc(NC(=O)c3ccc(=O)oc3)ccc21,3.9,-11.2,-7.6,-103.6,127.0*,-67.0
O=C(COC(=O)c1nc(Cl)ccc1Cl)NC(=O)c1ccccc1,-5.3,-6.8,-0.5,-6.1,.,5.0
COCCN1CCn2c(nc3cc(NC(=O)NC4CCCCC4)ccc32)C1,32.8*,34.9,.,-13.7,34.9,5.0
Nc1c(C(=O)NCC2CCCO2)sc2nc3c(c(-c4ccco4)c12)CC/C3=C\c1ccco1 (stereo not given),.,.,.,-6.9,98.2*,.
O=C1C=C(NNC(=O)c2ccccc2Br)CCC1,12.5,16.9,-5.1,22.4,-0.3,68.6*
O=C(O)CSc1cc(C(=O)c2ccccc2O)cn2c(=O)c3c4c(sc3nc12)CCCC4,.,.,-10.3,-0.2,69.0*,.
O=C1c2ccccc2C(=O)N1c1cccc(-c2csc(Nc3ccc4c(c3)OCO4)n2)c1,27.4,53.2*,.,.,5.2,10.8
